Data reported in PubChem BioAssay (Tox21).
Records with an inconclusive call do not appear. The source made the active and inactive calls. Unless noted, calls come from the whole dose curve.

Columns and labels:
[1] = Nuclear factor erythroid 2-related factor 2/antioxidant responsive element (Nrf2/ARE) small molecule agonists: qHTS cell viability counter screen in human keratinocytes (AID 1919968; active = well fitted curve in the direction sought with a large enough effect in the repeat runs; an effect the other way counts as inactive or inconclusive; note: nearly all actives have a fitted effect of over 55% in size)
How it was run: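 Cytotoxicity was multiplexed with the Nrf2/ARE luciferase assay in the same wells. Stably transfected HaCaT keratinocytes were treated with test compounds for 23 h at 37 C. Cell viability was then measured by CellTiter-Fluor fluorescence.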

[2] = Nuclear factor erythroid 2-related factor 2/antioxidant responsive element (Nrf2/ARE) small molecule agonists: luciferase reporter gene qHTS assay in human keratinocytes (AID 1919969); note: nearly all actives have a fitted effect of over 35% in size; note: potency is the fitted concentration of half-maximal effect
[3] = biological target: Gonadotropin-releasing hormone receptor (Homo sapiens) (UniProt P30968); experiment: Human gonadotropin-releasing hormone receptor (GnRHR) small molecule agonists, calcium flux assay in GnRHR-HEK293 cells (AID 1920063); note: nearly all actives have a fitted effect of over 35% in size
Gonadotropin-releasing hormone receptor (Homo sapiens), sequence (P30968 whole entry, looked up): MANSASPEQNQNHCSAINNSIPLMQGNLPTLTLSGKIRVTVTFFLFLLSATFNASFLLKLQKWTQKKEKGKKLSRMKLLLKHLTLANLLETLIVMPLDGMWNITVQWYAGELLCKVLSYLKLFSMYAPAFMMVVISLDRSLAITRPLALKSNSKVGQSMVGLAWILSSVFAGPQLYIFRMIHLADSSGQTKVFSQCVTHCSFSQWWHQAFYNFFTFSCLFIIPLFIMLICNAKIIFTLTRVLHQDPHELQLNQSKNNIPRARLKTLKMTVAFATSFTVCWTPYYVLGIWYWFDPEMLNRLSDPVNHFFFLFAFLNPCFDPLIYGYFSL
How it was run: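 Agonist activity was measured as intracellular calcium flux in HEK293 cells engineered to stably express human GnRHR. After dye loading for 1 hour at 37 C, compounds in DMSO were added and fluorescence was followed for 3 minutes.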

[4] = biological target: KiSS-1 receptor (Homo sapiens) (UniProt Q969F8); experiment: Human kisspeptin (KISS1R) small molecule agonists, calcium flux assay in KISS1R-HEK293 cells (AID 1920064; active = well fitted curve in the direction sought with a large enough effect in the repeat runs; an effect the other way counts as inactive or inconclusive)
KiSS-1 receptor (Homo sapiens), sequence (Q969F8 whole entry, looked up): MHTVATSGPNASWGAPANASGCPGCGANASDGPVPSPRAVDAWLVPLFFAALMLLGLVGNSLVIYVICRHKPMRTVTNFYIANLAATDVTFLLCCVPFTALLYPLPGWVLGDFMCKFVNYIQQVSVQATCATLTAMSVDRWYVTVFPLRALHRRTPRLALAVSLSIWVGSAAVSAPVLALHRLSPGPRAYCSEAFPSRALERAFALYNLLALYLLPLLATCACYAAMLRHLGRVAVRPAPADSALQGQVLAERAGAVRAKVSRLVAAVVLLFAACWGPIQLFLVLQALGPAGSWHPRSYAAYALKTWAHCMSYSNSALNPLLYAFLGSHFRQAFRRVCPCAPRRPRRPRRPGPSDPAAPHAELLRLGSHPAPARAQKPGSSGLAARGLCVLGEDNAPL
How it was run: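 Agonist activity is monitored as intracellular calcium rise in engineered HEK293 cells carrying human KISS1R. Cells are dye-loaded for 1 h at 37 C before compound addition, and fluorescence is recorded for 3 min.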

[5] = G protein-coupled receptor (GPCR) small molecule agonists, calcium flux assay: HEK293 wild type cell line counter screen (AID 1920065)
How it was run: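 Seed cells, incubate 18 h (37 C, 5% CO2); add calcium dye, 1 h at 37 C; pin-transfer compounds, ATP control or DMSO; read fluorescence 480/540 nm each second for 3 min.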

[6] = p53 small molecule agonists, cell-based qHTS assay with human liver microsomes (AID 1963577);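 note: p53 response element beta-lactamase reporter cells with liver microsomes plus NADPH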
How it was run: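 With metabolic activation: human liver microsomes (0.5 mg/mL final) plus NADPH (0.5 mg/mL final) added alongside compounds to p53RE-bla cells; 16 h 37 C exposure; beta-lactamase read by LiveBLAzer fluorescence.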

[7] = p53 small molecule agonists, cell-based qHTS assay with rat liver microsomes (AID 1963578)
How it was run: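 Metabolic activation by rat liver microsomes and NADPH, each 0.5 mg/mL final, added right after compounds to p53RE-bla reporter cells (4,000/well, plated 5 h earlier). 16 h at 37 C, then LiveBLAzer substrate for 2 h at room temperature in the dark; fluorescence read-out.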

[8] = p53 small molecule agonists, cell-based qHTS assay with human liver microsomes: qHTS cell viability counter screen (AID 1963579); note: nearly all actives have a fitted effect of over 45% in size
How it was run: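 Metabolic activation used human liver microsomes and NADPH, both 0.5 mg/mL final, over 16 hours at 37 C on p53RE-bla cells (4,000/well). Cytotoxicity measured by CellTiter-Glo luminescence, 30 min at room temperature.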

[9] = p53 small molecule agonists, cell-based qHTS assay with rat liver microsomes: qHTS cell viability counter screen (AID 1963580); note: nearly all actives have a fitted effect of over 45% in size
How it was run: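 Cytotoxicity counter screen: intracellular ATP read by CellTiter-Glo luminescence in the p53 reporter wells. HCT-116 p53RE-bla cells were treated for 16 h at 37 C alongside rat liver microsomes and NADPH, each 0.5 mg/mL final.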

[10] = p53 small molecule agonists, cell-based qHTS assay: qHTS cell viability counter screen (AID 1963581); note: nearly all actives have a fitted effect of over 45% in size
How it was run: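 Viability was counter-screened in parallel with the p53 agonist reporter by measuring intracellular ATP luminescence in the same HCT-116 p53RE-bla wells after 16 h compound treatment at 37 C.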

[11] = p53 small molecule agonists, cell-based qHTS assay (AID 1963582; active = well fitted activation curve with a large enough effect in the signal ratio in the repeat runs, not every such curve was filed as active; the % refers to the signal ratio)
How it was run: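 Cells carrying a p53-responsive bla reporter are treated with test compounds for 16 h at 37 C; beta-lactamase activity is then detected with LiveBLAzer B/G FRET substrate after 2 h at room temperature.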

[12] = biological target: 5-hydroxytryptamine receptor 2A (Homo sapiens) (UniProt P28223); experiment: 5-hydroxytryptamine receptor 2A (HTR2A) small molecule antagonists, cell-based qHTS assay (AID 1963586); note: nearly all actives have a fitted effect of over 45% in size
5-hydroxytryptamine receptor 2A (Homo sapiens), sequence (P28223 whole entry, looked up): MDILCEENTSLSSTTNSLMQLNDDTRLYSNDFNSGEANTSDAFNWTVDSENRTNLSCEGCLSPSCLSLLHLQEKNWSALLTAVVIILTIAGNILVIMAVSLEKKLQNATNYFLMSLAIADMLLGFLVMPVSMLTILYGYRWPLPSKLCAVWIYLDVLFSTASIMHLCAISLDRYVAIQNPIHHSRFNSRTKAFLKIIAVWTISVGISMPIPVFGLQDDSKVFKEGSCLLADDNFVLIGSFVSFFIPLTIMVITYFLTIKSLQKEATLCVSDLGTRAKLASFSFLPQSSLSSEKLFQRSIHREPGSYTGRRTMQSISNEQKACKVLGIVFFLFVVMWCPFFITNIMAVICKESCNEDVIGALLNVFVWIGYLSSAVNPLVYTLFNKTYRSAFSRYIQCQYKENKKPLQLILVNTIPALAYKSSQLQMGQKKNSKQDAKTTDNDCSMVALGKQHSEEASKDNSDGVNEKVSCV
How it was run: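 CHO cells stably expressing human HTR2A were plated for 18 h at 37 C, then loaded with calcium dye for 1 h. Compounds were preincubated 5 min at room temperature before DOI (4 nM solution) was added. Kinetic fluorescence was read for 3 min.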

[13] = biological target: 5-hydroxytryptamine receptor 2A (Homo sapiens) (UniProt P28223); experiment: 5-hydroxytryptamine receptor 2A (HTR2A) small molecule agonists, cell-based qHTS assay (AID 1963587); note: nearly all actives have a fitted effect of over 30% in size
How it was run: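 Kinetic calcium-flux fluorescence (2 min, 1 sec intervals) after compound addition in agonist mode. HTR2A-CHO cells were cultured 18 h, then dye-loaded 1 h at 37 C.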

[14] = biological target: Muscarinic acetylcholine receptor M1 (Homo sapiens) (UniProt P11229); experiment: Cholinergic receptor muscarinic 1 (CHRM1) small molecule antagonists, cell-based qHTS assay (AID 1963588); note: nearly all actives have a fitted effect of over 40% in size
Muscarinic acetylcholine receptor M1 (Homo sapiens), sequence (P11229 whole entry, looked up): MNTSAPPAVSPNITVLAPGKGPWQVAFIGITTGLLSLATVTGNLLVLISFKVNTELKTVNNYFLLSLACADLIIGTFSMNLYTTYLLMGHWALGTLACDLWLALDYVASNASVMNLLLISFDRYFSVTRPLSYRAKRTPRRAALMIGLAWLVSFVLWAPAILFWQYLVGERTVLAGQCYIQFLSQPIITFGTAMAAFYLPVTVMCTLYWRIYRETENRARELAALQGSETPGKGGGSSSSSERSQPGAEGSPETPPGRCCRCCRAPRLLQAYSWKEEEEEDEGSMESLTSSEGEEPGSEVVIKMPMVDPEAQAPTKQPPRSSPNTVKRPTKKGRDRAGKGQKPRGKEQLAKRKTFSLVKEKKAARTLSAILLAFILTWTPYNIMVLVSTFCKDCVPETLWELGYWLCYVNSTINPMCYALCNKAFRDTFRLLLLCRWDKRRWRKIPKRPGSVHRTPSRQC
How it was run: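 Compounds were tested at 15 concentrations in three independent runs. Dye-loaded CHRM1-CHO cells were exposed 5 min at room temperature before stimulation by acetylcholine added at 50nM. Intracellular calcium was read kinetically on FDSS for 3 min.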

[15] = biological target: Muscarinic acetylcholine receptor M1 (Homo sapiens) (UniProt P11229); experiment: Cholinergic receptor muscarinic 1 (CHRM1) small molecule agonists, cell-based qHTS assay (AID 1963589); note: nearly all actives have a fitted effect of over 35% in size
How it was run: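 Cells were plated and incubated 18 h at 37 C/5% CO2, loaded with calcium dye for 1 h at 37 C, then treated with compounds in DMSO. Fluorescence was recorded kinetically at 1 sec intervals.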

[16] = cAMP Responsive Elements (CRE) small molecule agonists, cell-based qHTS assay (AID 1963590)
How it was run: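 Cells carrying a CRE-driven beta-lactamase reporter (HEK 293T) are seeded, incubated overnight (18 h), and treated with test compounds for 3 h at 37 C; reporter activity is then detected with a FRET substrate after 2 h at room temperature.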

[17] = cAMP Responsive Elements (CRE) small molecule antagonists, cell-based qHTS assay (AID 1963591; active = well fitted inhibition curve with a large enough effect in the signal ratio in the repeat runs, not every such curve was filed as active; the % refers to the signal ratio)
How it was run: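 Cells (CRE-bla HEK 293T, DMEM with 10% dialyzed FBS and 25 mM HEPES) are seeded and incubated 18 h. Compounds are added with NKH477 agonist at 0.25 uM final for 3 h, then FRET substrate for 2 h.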

[18] = biological target: Beta-2 adrenergic receptor (Homo sapiens) (UniProt P07550); experiment: Adrenergic beta2 receptor (ADRB2) small molecule antagonists, cell-based qHTS assay (AID 1963592); note: series mostly up to about 92 µM; nearly all actives have a fitted effect of over 50% in size
Beta-2 adrenergic receptor (Homo sapiens), sequence (P07550 whole entry, looked up): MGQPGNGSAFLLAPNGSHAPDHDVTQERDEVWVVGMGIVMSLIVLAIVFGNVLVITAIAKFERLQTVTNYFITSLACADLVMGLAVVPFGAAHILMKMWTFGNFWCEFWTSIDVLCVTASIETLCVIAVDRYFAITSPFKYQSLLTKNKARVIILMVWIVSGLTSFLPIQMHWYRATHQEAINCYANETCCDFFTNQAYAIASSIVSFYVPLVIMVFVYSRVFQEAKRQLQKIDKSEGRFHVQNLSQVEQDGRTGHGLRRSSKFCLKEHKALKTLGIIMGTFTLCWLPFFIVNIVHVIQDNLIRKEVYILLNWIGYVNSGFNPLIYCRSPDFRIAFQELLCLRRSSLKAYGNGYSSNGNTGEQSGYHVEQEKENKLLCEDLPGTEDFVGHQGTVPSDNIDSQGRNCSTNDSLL
How it was run: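 Assay format: CHO-ADRB2 cells, 18-20hr seeding at 37C/5% CO2, then compound plus 1nM isoproterenol agonist mix for 0.5hr RT. Homogeneous time-resolved fluorescence cAMP detection after 1hr, expressed as 665/615 nm ratio.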

[19] = biological target: D(2) dopamine receptor (Homo sapiens) (UniProt P14416); experiment: Dopamine D2 receptor (DRD2) small molecule agonists, cell-based qHTS assay (AID 1963594); note: nearly all actives have a fitted effect of over 35% in size
D(2) dopamine receptor (Homo sapiens), sequence (P14416 whole entry, looked up): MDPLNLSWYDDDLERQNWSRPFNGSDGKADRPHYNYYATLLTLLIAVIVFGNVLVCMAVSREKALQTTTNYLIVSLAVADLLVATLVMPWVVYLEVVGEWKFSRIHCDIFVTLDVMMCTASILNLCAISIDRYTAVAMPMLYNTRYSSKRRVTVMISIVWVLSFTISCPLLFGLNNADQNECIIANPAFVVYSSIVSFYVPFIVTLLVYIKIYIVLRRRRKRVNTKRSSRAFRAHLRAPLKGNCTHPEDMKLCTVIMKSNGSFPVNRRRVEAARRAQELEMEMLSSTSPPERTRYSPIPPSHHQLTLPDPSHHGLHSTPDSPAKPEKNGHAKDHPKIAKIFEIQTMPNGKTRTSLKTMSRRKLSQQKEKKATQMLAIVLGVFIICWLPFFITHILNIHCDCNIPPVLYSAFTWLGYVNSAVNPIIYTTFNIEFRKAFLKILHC
How it was run: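 cAMP accumulation in DRD2-HEK293 cells measured by HTRF after 1 h detection; compounds added 10 min before NKH477 (200nM […]) forskolin-analogue stimulation, 30 min at room temperature, with Ro20-1724 present at 0.1 mM final.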

[20] = biological target: D(2) dopamine receptor (Homo sapiens) (UniProt P14416); experiment: Dopamine D2 receptor (DRD2) small molecule antagonists, cell-based qHTS assay (AID 1963595; active = well fitted inhibition curve with a large enough effect in the signal ratio in the repeat runs, with a control signal flat; the % refers to the signal ratio)
How it was run: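 Stable D2 receptor HEK293 line, 24 h after seeding. Compound preincubated 10 min, then quinpirole (12 nM) with forskolin analogue NKH477 (200 nM), 30 min, room temperature. Detection by time-resolved FRET of cAMP.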

Measured: Potency

O=C([O-])c1ccccn1.O=C([O-])c1ccccn1.O=C([O-])c1ccccn1.[Cr+3]
inactive: all assays above

CCCCN(CC)C(=O)SCCC
inactive: all assays above

CCCCCCCCCl
inactive: all assays above

CCOC(=O)C1OC1(C)c1ccccc1 (centres undefined)
not listed: [20]
inactive: all other assays above

CNC(=O)Oc1c(C(C)(C)C)cc(C)cc1C(C)(C)C
active: [2] 61.1 µM
inactive: all other assays above

Nc1nc(N)nc(Cl)n1
inactive: all assays above

N#CC(c1ccccc1)c1ccccc1
inactive: all assays above
